Screening results deposited in PubChem by Broad Institute.
Only some compounds are listed: those with a hit (about 6.7% of all), similar ones and a draw of the others.
C diff HTS: inhibitors of Clostridium difficile growth; 86,000 compounds, 0.25% hits; Clostridium difficile clinical isolate growth, OD600, 24 h; stronger effect = lower value; growth activity, negative = inhibition, % at 16 µg/mL (by protocol);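 active = mean growth activity at or below -80% and every replicate also at or below -80%; inconclusive = mean at or below -80% but some replicate above -80%; inactive = mean growth activity above -80%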;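 also: 0% = DMSO wells and -100% = levofloxacin 16 µg/mL wells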
Pf Dd2 inh: blocks growth of Plasmodium falciparum Dd2 parasites; AID 1159554; P. falciparum Dd2 growth, SYBR Green, 72 h; stronger effect = lower value; activity change, % at 10 µM; 94,000 compounds, 2.3% hits; in the data active = activity change below about -80%; inconclusive = no clear call, values can overlap the other calls
T cruzi growth-1: inhibitors of T. cruzi proliferation; T. cruzi beta-gal in NIH3T3, GalScreen luminescence, 90 h; 77,000 compounds, 5.9% hits; inhibition, % at 8.34 µM;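 active = mean inhibition above about 93%, with at least 55% of replicates each passing it, limit read from the data, passing the limit was not always enough; inconclusive = only one of those two conditions holds; inactive = neither condition holds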
T cruzi growth-2: Trypanosoma cruzi proliferation inhibition | shares compounds with T cruzi growth-1 | T. cruzi beta-gal in NIH3T3, GalScreen luminescence, 90 h | inhibition, % at 8.35 µM | 5,600 compounds, 72% hits | AID 651739;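 active = mean replicate inhibition above about 95% and at least 55% of replicates individually reaching it, limit read from the data; inconclusive = only one of the two criteria is met; inactive = neither criterion is met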
T cruzi growth-3: Trypanosoma cruzi proliferation inhibition; inhibition, % at 2.09 µM; shares compounds with T cruzi growth-1; T. cruzi beta-gal in NIH3T3, GalScreen luminescence, 90 h; 5,600 compounds, 21% hits;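 active = mean inhibition above about 95%, with at least 55% of replicates also reaching it, limit read from the data; inconclusive = meets just one of the two conditions; inactive = meets neither condition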;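 also: plate controls were neutral control median for no effect and positive control median for full effect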
NIH3T3 tox: kills mouse NIH/3T3 fibroblasts. shares compounds with T cruzi growth-1. NIH/3T3 viability, CellTiter-Glo ATP luminescence, 90 h. cytotoxicity (signal decrease), % at 8.35 µM. 5,600 compounds, 14% hits;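 active = mean signal decrease across replicates above about 35% based on untreated-well scatter, with enough replicates individually passing, limit read from the data; inconclusive = no rule stated though some were filed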;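 also: 0% = median of neutral control wells and 100% = median of positive control wells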
NIH3T3 tox 2: NIH/3T3 (mouse) viability loss. shares compounds with T cruzi growth-1. NIH/3T3 viability, CellTiter-Glo ATP luminescence, 90 h. inhibition, % at 24.9 µM. 5,600 compounds, 56% hits;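 active = mean loss of cell viability signal at or above a set limit, and enough replicates individually reaching it; inconclusive = meets only the mean limit or only the replicate share; inactive = meets neither condition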;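 also: 0% = median of neutral control wells and 100% = median of positive control wells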
* marks the source's active call; other numbers are inactive results; ? = inconclusive; . = not tested or not shown.

SMILES	C diff HTS	Pf Dd2 inh	T cruzi growth-1	T cruzi growth-2	T cruzi growth-3	NIH3T3 tox	NIH3T3 tox 2
C[C@H](CO)N1C[C@H](C)[C@@H](CN(C)Cc2ccc(C(F)(F)F)cc2)Oc2ccc(N(C)C)cc2CC1=O	8	-17	133*	108*	97*	4	72*
OC[C@H]1CC[C@@H]2O[C@H](CCc3ccc(C#CCc4ccccc4)cc3)[C@H](n3cc(-c4ccccc4)nn3)C[C@@H]2O1	1	?	.	.	.	.	.
C[C@@H]1CN([C@H](C)CO)C(=O)c2cccc(NC(=O)NC3CCCCC3)c2O[C@@H]1CN(C)C(=O)Nc1ccc2c(c1)OCO2	-3	-26	39	.	.	.	.
C[C@H](CO)N1C[C@H](C)[C@@H](CN(C)Cc2ccc(C(=O)O)cc2)Oc2ccc(NC(=O)CCN3CCOCC3)cc2CC1=O	-3	27	16	.	.	.	.
C[C@@H]1CCCCO[C@H](CN(C)Cc2ccccc2)[C@H](C)CN([C@@H](C)CO)C(=O)c2cc(NC(=O)NC3CCCCC3)ccc2O1	-4	-28	?	100*	15	1	100*
C[C@H](CO)N1C[C@H](C)[C@@H](CN(C)S(=O)(=O)c2ccc(Cl)cc2)Oc2c(NC(=O)Nc3ccc(C(F)(F)F)cc3)cccc2C1=O	.	-70	?	90	111*	46*	105*
CC(=O)N1Cc2cc(C(=O)NCC(F)(F)F)nc(-c3cccc(-c4cncnc4)c3)c2[C@H]1CCO	-6	-5	.	.	.	.	.
CO[C@@H]1CN(C)C(=O)c2ccc(NC(=O)C3CCCCC3)cc2OC[C@@H](C)NC[C@@H]1C	.	.	76	.	.	.	.
COc1cccc(S(=O)(=O)N2CCCCN3[C@H](C2)[C@H](c2ccc(C#CC4CC4)cc2)[C@@H]3CO)c1	34	-22	72	.	.	.	.
COCC(=O)N1C[C@H](C)[C@H](OC)CN(C)C(=O)c2cc(NC(=O)NC(C)C)ccc2OC[C@H]1C	.	20	-5	.	.	.	.
O=C(C[C@H]1C[C@H]2c3cc(NC(=O)c4cccnc4)ccc3O[C@H]2[C@H](CO)O1)NCc1ccncc1	0	2	-29	.	.	.	.
COc1cccc(S(=O)(=O)N2CCCCN3[C@H](CO)[C@H](c4ccc(-c5cccnc5)cc4)[C@H]3C2)c1	-9	-38	110*	97*	66	33	35*
C[C@@H]1CCCCO[C@H](CN(C)Cc2ccc(Cl)c(Cl)c2)[C@@H](C)CN([C@H](C)CO)C(=O)c2cc(NC(=O)Nc3ccc4c(c3)OCO4)ccc2O1	-2	8	103*	107*	105*	25	13
CCC(=O)Nc1ccc2c(c1)C(=O)N(C)[C@H]1CC[C@H](CC(=O)Nc3ccccc3OC)O[C@@H]1CO2	8	-26	-60	.	.	.	.
CCC(=O)N1CC2(C1)[C@@H](c1ccc(-c3cccc(F)c3)cc1)[C@@H](CO)N2CC1CC1	3	-8	.	.	.	.	.
COc1ccccc1NC(=O)N1CCCCN2[C@H](C1)[C@@H](c1ccc(-c3cccc(C)c3)cc1)[C@@H]2CO	7	-67	77	.	.	.	.
C[C@H](CO)N1C[C@H](C)[C@H](CN(C)Cc2ccc(C(=O)Nc3ccccc3N)cc2)Oc2c(NS(=O)(=O)c3cccs3)cccc2C1=O	.	-63	107*	99*	84	3	26*
CC(C)NC(=O)N1[C@H](C#N)[C@@H](c2ccc(C#CC3CCCC3)cc2)[C@H]1CO	-17	-9	102*	102*	97*	6	37*
CN(C)C(=O)c1ccc(-c2ccc([C@@H]3[C@@H](CO)N4CCCCN(C(=O)C5CCCC5)C[C@H]34)cc2)cc1	-7	11	21	.	.	.	.
O=S(=O)(c1ccccc1)N1CCCCN2[C@H](CO)[C@H](c3ccc(C#Cc4ccccc4)cc3)[C@@H]2C1	19	5	38	.	.	.	.
C[C@@H]1CCCCO[C@@H](CN(C)C(=O)Nc2cccc3ccccc23)[C@@H](C)CN([C@@H](C)CO)C(=O)c2cc(NC(=O)C3CCCCC3)ccc2O1	18	-90*	?	110*	69	-5	0
CO[C@H]1CN(C)C(=O)c2cc(NS(C)(=O)=O)ccc2OC[C@@H](C)N(C(=O)C2CCCC2)C[C@@H]1C	.	.	12	.	.	.	.
C[C@H](CO)N1C[C@H](C)[C@@H](CN(C)Cc2ccc(C(=O)O)cc2)OCCCC[C@H](C)Oc2ccc(NC(=O)Nc3cccc4ccccc34)cc2C1=O	-5	34	12	.	.	.	.
COc1ccc2c3c([nH]c2c1)[C@H](CO)N(S(C)(=O)=O)CC31CN(C(=O)Nc2ccccc2)C1	1	6	.	.	.	.	.
O=C(C[C@@H]1C[C@H]2c3cc(NC(=O)Cc4ccncc4)ccc3O[C@H]2[C@H](CO)O1)NCc1ccc2c(c1)OCO2	3	-14	.	.	.	.	.
SMILES	C diff HTS	Pf Dd2 inh	T cruzi growth-1	T cruzi growth-2	T cruzi growth-3	NIH3T3 tox	NIH3T3 tox 2
CC(C)CC#Cc1ccc2c(c1)O[C@@H](CN(C)CC1CC1)[C@@H](C)CN([C@H](C)CO)S2(=O)=O	30	-48	107*	105*	52	38*	103*
Cc1ccc(S(=O)(=O)Nc2cccc3c2O[C@@H](CN(C)Cc2ccc(C(F)(F)F)cc2)[C@H](C)CN([C@H](C)CO)C3=O)cc1	8	-34	67	.	.	.	.
CN1CCN(C(=O)C[C@H]2CC[C@@H]3[C@@H](COc4ccc(NC(=O)c5cscn5)cc4C(=O)N3C)O2)CC1	-4	9	-30	.	.	.	.
Cc1noc(C)c1S(=O)(=O)Nc1cccc2c1O[C@@H](CN(C)C(=O)Nc1cccc3ccccc13)[C@@H](C)CN([C@H](C)CO)C2=O	2	-53	.	.	.	.	.
Cc1noc(C)c1NC(=O)N1C[C@H](O)COC[C@H]2O[C@@H](CC(=O)NCC3CC3)CC[C@@H]21	-5	.	4	.	.	.	.
CC(C)NC(=O)N1CCCCN2[C@H](CO)[C@H](c3ccc(C#Cc4ccccc4)cc3)[C@@H]2C1	-8	-66	115*	109*	56	42*	62*
CC(C)CC#Cc1ccc2c(c1)O[C@@H](CN(C)C(=O)NC(C)C)[C@H](C)CN([C@@H](C)CO)S2(=O)=O	.	-33	58	.	.	.	.
CCCC#Cc1ccc2c(c1)O[C@@H](CN(C)C(=O)c1ccccc1)[C@H](C)CN([C@@H](C)CO)S2(=O)=O	6	-58	96*	102*	73	32	62*
CCCNC(=O)N1[C@H](CO)[C@@H](c2ccccc2-c2ccccc2F)[C@@H]1C#N	2	1	.	.	.	.	.
COc1ccc(-c2ccc([C@H]3[C@H](CO)N4CCCCN(C(=O)NC(C)C)C[C@@H]34)cc2)cc1	-4	-4	105*	113*	38	13	25*
Cc1ccc(S(=O)(=O)Nc2cccc3c2O[C@H](CN(C)Cc2ccc(C(=O)Nc4ccccc4N)cc2)[C@@H](C)CN([C@@H](C)CO)C3=O)cc1	3	-74	.	.	.	.	.
C[C@@H]1CN([C@H](C)CO)C(=O)c2cc(-c3ccccc3)cnc2O[C@H]1CN(C)C	-2	4	?	100*	-26	5	20
C[C@@H]1CN([C@H](C)CO)S(=O)(=O)c2ccc(-c3ccc(C#N)cc3)cc2O[C@@H]1CN(C)C(=O)Nc1cc(F)ccc1F	-3	-45	115*	92	-7	-3	77*
